PubChem BioAssay (NCATS)
Inconclusive results are not listed. Activity calls are given as the source filed them. Unless noted, calls follow the shape of the dose curve; as a rule, active = well fitted curve in the direction sought with a large enough effect; inconclusive = small, poorly fitted or top-dose-only effect, or another doubt; inactive = no such curve, though single readings can be large; an effect the other way counts as inactive or inconclusive.

Legend:
[1] = biological target: Galactokinase (Homo sapiens) (UniProt P51570); experiment: qHTS Validation Assay for Inhibitors of Human Galactokinase (GALK) (AID 493189); details: purified human GALK enzyme activity, qHTS 7-point titration; series mostly up to 57.5 µM
Chain of Galactokinase (Homo sapiens) (P51570 whole entry, looked up): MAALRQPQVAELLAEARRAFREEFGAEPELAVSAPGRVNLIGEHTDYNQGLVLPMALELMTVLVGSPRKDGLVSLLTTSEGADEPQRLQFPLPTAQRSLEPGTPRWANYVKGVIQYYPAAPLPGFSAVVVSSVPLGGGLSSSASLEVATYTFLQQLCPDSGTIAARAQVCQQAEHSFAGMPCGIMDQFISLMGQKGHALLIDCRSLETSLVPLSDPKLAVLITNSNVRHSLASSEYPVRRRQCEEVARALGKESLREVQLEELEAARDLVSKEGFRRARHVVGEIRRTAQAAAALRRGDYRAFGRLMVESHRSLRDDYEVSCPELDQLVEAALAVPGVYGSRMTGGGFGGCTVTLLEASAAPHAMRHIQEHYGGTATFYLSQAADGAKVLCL
Procedure, shortened: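 GALK (5 nM) with 35 uM ATP and 100 uM galactose in HEPES pH8.0, MgCl2, NaCl, DTT, BSA; 1 h at room temperature. Residual ATP read by Kinase-Glo Plus luminescence after 10 min.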

[2] = Validation screen for small molecules that induce DNA re-replication in SW480 colon adenocarcinoma cells (AID 504364); details: DNA re-replication phenotype (high-content imaging); series mostly up to 46.1 µM; also: potency is read from the fitted curve at half-maximal effect
Procedure, shortened: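 250 cells/well; compound pinned in; 48 hr, 37 C, 5% CO2; Hoechst added, 40 min; nuclear fluorescence imaged, 405 ex / 500-530 em; re-replication scored as increase in high-intensity nuclei.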

[3] = biological target: Peptidyl-prolyl cis-trans isomerase NIMA-interacting 1 (Homo sapiens) (UniProt Q13526); experiment: qHTS Validation Assay to Find Inhibitors of Pin1 (AID 504536; active = well fitted inhibition curve with a large enough effect in the polarisation, with a control signal flat, not every such curve was filed as active; the % refers to the polarisation); details: Pin1 fluorescence polarization peptide binding assay; series mostly up to 57.5 µM
Chain of Peptidyl-prolyl cis-trans isomerase NIMA-interacting 1 (Homo sapiens) (Q13526 whole entry, looked up): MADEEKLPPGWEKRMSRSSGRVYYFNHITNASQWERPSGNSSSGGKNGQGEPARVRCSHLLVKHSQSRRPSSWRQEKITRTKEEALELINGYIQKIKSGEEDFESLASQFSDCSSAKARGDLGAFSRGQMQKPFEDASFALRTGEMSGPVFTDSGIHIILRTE
Procedure, shortened: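 Fluorescence polarization competition: compounds (titration) displace HiFluor-488-labeled Pin1-1b peptide from Pin1 (0.3 uM final) in pH 7.5 HEPES buffer with DTT, 10 min at room temperature; %Activity normalized to no-enzyme wells, curves fitted.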

[4] = biological target: Phosphoglycerate kinase, glycosomal (Trypanosoma brucei brucei) (UniProt P07378); experiment: qHTS Validation Assay to Find Inhibitors of Phosphoglycerate Kinase (AID 504547); details: enzymatic PGK inhibition, coupled luminescence read-out; series mostly up to 57.5 µM
Chain of Phosphoglycerate kinase, glycosomal (Trypanosoma brucei brucei) (P07378 whole entry, looked up): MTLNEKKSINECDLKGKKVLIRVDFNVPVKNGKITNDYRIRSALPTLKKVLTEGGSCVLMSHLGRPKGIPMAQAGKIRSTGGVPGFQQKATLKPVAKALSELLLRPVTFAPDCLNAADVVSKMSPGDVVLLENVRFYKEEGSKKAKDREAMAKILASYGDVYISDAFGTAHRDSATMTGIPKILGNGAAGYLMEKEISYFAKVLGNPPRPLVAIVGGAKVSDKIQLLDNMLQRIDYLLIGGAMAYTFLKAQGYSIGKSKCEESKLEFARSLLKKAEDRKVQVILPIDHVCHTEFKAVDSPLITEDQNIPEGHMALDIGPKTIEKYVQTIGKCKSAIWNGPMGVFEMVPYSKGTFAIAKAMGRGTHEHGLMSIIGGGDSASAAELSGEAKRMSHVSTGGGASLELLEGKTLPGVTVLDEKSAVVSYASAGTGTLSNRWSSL
Procedure, shortened: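 PGK activity was coupled to GAPDH (100nM final), which generates the unstable substrate 1,3-bisphosphoglycerate in-well. Reactions ran 60 minutes at room temperature in 100mM TEA pH 7.6, 5mM MgCl2, 0.01% Tween-20, then Kinase-Glo Plus luminescence was read.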

[5] = biological target: phosphoglycerate mutase (Leishmania major) (UniProt Q4Q090); experiment: qHTS Validation Assay to Find Inhibitors of Phosphoglycerate Mutase (AID 504548); details: biochemical enzyme activity; series mostly up to 57.5 µM;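 also: end-point luminescence from Kinase-GloPlus after the PGAM reaction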
Chain of phosphoglycerate mutase (Leishmania major) (Q4Q090 1-553): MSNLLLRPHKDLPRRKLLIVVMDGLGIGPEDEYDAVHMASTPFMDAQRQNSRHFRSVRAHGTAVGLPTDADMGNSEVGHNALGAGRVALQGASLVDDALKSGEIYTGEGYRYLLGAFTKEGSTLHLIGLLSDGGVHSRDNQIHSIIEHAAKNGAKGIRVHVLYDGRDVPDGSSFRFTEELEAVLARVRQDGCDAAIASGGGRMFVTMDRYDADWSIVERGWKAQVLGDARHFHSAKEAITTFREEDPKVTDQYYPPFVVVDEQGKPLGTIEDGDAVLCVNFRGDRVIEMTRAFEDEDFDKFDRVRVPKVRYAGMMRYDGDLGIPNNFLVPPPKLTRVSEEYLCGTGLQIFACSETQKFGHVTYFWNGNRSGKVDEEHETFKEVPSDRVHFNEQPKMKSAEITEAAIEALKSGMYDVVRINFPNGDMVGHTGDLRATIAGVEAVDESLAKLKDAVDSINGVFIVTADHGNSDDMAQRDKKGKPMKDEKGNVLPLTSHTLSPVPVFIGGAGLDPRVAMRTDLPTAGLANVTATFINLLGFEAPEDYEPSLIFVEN
Procedure, shortened: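 L. major PGAM (1.25nM final) was added to substrate buffer and pinned compound, incubated 45 minutes at room temperature, then Kinase-GloPlus added; luminescence read after 10 minutes. Buffer: 100 mM TEA pH 7.6, 5 mM MgCl2, 0.01% Tween-20.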

[6] = Inducers of the Endoplasmic Reticulum Stress Response (ERSR) in human glioma: Validation (AID 504836); details: human glioma cells, ER stress response reporter; series mostly up to 38.3 µM
Procedure, shortened: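 Stably transfected U87-MG glioma cells carrying a GRP78-based luciferase sensor; 16 h compound incubation. Luminescence end-point read 10 min after Bright-Glo addition at room temperature.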

[7] = biological target: DNA dC->dU-editing enzyme APOBEC-3G (Homo sapiens) (UniProt Q9HC16); experiment: qHTS for inhibitors of Vif-A3G interactions: Validation (AID 588379); details: Vif-A3G protein interaction assay; series mostly up to 46.1 µM
Chain of DNA dC->dU-editing enzyme APOBEC-3G (Homo sapiens) (Q9HC16 whole entry, looked up): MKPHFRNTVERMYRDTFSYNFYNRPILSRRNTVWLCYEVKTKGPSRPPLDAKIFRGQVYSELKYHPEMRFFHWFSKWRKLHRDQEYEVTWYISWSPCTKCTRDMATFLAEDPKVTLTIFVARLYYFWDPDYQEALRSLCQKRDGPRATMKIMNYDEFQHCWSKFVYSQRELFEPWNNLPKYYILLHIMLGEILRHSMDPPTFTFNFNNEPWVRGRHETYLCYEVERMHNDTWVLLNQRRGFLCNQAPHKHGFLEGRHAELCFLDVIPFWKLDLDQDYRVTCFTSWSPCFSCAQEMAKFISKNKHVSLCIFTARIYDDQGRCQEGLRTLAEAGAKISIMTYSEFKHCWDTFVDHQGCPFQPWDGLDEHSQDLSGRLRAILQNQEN
Procedure, shortened: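 HeLa cells stably expressing Vif and A3G-eYFP, 700 cells/well, incubated overnight at 37 deg C, then exposed to compound overnight at 37 deg C. Inhibition of Vif-mediated degradation read as increased yellow fluorescence (Ex 488/Em 500-530) by laser-scanning cytometry.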

[8] = biological target: Ubiquitin carboxyl-terminal hydrolase 1 (Homo sapiens) (UniProt O94782); experiment: Inhibitors of USP1/UAF1: Pilot qHTS (AID 504865); details: purified USP1/UAF1, Ub-rhodamine cleavage fluorescence; series mostly up to 114 µM;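 also: rhodamine fluorescence freed from ubiquitin-rhodamine substrate followed over time; top concentration of the series differs between compounds; nearly all actives have a fitted effect of over 35% in size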
Chain of Ubiquitin carboxyl-terminal hydrolase 1 (Homo sapiens) (O94782 whole entry, looked up): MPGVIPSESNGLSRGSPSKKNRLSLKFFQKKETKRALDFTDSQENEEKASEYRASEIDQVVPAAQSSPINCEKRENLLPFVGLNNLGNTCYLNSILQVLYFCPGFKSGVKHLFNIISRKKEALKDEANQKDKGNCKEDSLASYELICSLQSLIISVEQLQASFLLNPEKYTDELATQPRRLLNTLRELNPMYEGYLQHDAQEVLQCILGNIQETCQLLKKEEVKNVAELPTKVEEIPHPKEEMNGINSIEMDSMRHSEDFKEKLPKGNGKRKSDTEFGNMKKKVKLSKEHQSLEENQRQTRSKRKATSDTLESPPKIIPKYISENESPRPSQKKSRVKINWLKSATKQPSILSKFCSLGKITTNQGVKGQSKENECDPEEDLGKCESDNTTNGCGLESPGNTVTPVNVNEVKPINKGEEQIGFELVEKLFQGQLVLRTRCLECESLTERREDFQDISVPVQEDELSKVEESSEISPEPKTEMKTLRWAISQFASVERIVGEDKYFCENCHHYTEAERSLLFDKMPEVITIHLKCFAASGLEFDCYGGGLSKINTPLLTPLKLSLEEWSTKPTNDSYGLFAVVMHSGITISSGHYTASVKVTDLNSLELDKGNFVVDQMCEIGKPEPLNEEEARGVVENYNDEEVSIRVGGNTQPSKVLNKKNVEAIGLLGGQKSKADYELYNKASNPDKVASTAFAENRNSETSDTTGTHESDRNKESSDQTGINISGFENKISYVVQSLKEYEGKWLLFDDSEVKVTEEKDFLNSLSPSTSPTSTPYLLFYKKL
Procedure, shortened: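 USP1/UAF1 complex (1nM) preincubated with compound 15 min at room temperature, then Ub-Rho substrate (150nM final) added. Fluorescence read kinetically at 480/540 nm, 6 reads every 60 seconds. Buffer: 50mM HEPES pH 7.8, 0.5mM EDTA, 0.1 mg/ml BSA, 1mM TCEP, 0.01% Tween-20.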

[9] = qHTS for Inhibitors of ATXN expression: Validation (AID 588378); details: cell-based ATXN2 expression reporter assay, luminescence; series mostly up to 57.1 µM; also: nearly all actives have a fitted effect of over 75% in size; also: potency is read from the fitted curve at half-maximal effect
Procedure, shortened: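 Luminescence from an ATXN2-FFLuc reporter in HEK293 cells served as read-out after 24 h compound treatment at 37 degrees C; CellTiter-Fluor fluorescence was recorded first to assess viability.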

Measured: Potency

C=C(C)[C@H]1Cc2c(ccc3c2O[C@@H]2COc4cc(OC)c(OC)cc4[C@@H]2C3=O)O1
active: [2] 0.92 µM
not listed: [8] | [9]
inactive: all other assays above

CC(=O)[C@H]1CC[C@H]2[C@@H]3CC[C@H]4C[C@](C)(O)CC[C@]4(C)[C@H]3CC[C@]12C
not listed: [1] | [2] | [7]
inactive: all other assays above

N#CC(C#N)=Cc1ccc(O)c(O)c1
inactive: all assays above

CCCN1CCC[C@@H]2Cc3nc(N)ncc3C[C@H]21
not listed: [7]
inactive: all other assays above

NCC1(CC(=O)O)CCCCC1
inactive: all assays above

Cc1ncc(CNC(=O)N(CCCl)N=O)c(N)n1
not listed: [7]
inactive: all other assays above

NCC(O)c1ccc(O)cc1 (stereo not given)
not listed: [7]
inactive: all other assays above

c1ccc2c(c1)OCC(C1=NCCN1)O2 (stereo not given)
not listed: [7] | [9]
inactive: all other assays above

CCCN1CCC[C@@H]2Cc3[nH]ncc3C[C@H]21
inactive: [7]

Cc1c(OCC(F)(F)F)ccnc1CS(=O)c1nc2ccccc2[nH]1 (stereo not given)
inactive: [9]

CNCCC(Oc1ccc(C(F)(F)F)cc1)c1ccccc1 (stereo not given)
active: [9] 14.1 µM
